Assay results reported in PubChem BioAssay (EPA / NIEHS).
Inconclusive results are not listed. Active and inactive are the calls of the source. The calls were made as follows, unless noted: active = hit-call score of the fitted dose curve at least 0.9, where 1 is the maximum; inactive = score below 0.9.

Columns and labels:
[1] = target: Paired box protein Pax-6 (Homo sapiens) (UniProt P26367); test: ATG_Pax6_CIS: Attagene CIS-FACTORIAL HepG2 Assay for human Paired Box 6 (PAX6) (AID 2282956); settings: HepG2 CIS-FACTORIAL PAX6 reporter transcription, RNA readout; actives raise or lower the signal
In short: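 DMSO-referenced bidirectional fits of reporter mRNA fluorescence; HepG2 with transient cis-promoter MRTUs, 24 h post-dose, RT-PCR plus capillary electrophoresis detection.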

[2] = ATG_PPRE_CIS: Attagene CIS-FACTORIAL HepG2 Assay for human Peroxisome Proliferator-activated Response Element (PPRE) (AID 2282958); settings: HepG2 PPRE cis-element reporter, Attagene transcription factor profiling; actives raise or lower the signal
In short: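 Measured endpoint: PPRE-controlled reporter mRNA, detected by RT-PCR and capillary electrophoresis fluorescence, from transiently transfected HepG2 cells 24 h after dosing. Curves fitted in both directions using DMSO baseline.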

[3] = ATG_RORE_CIS: Attagene CIS-FACTORIAL HepG2 Assay for human RAR-related Orphan Receptor Element (RORE) (AID 2282959); settings: HepG2 Attagene cis-factorial RORE reporter, mRNA; actives raise or lower the signal
In short: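 Transiently transfected HepG2 reporter cells were treated 24 h. Reporter transcripts were detected by RT-PCR and capillary electrophoresis, with bidirectional fitting against DMSO.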

[4] = ATG_Sox_CIS: Attagene CIS-FACTORIAL HepG2 Assay for human SRY-box transcription factor (SOX) (AID 2282960); settings: HepG2 Attagene cis-factorial SOX reporter, mRNA; actives raise or lower the signal
In short: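 Gain- or loss-of-signal endpoint, fitted bidirectionally with DMSO as negative control. Based on reporter mRNA from transfected HepG2 cells harvested 24 h post-treatment and quantified via RT-PCR and capillary electrophoresis.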

[5] = target: Transcription factor Sp1 (Homo sapiens) (UniProt P08047); test: ATG_Sp1_CIS: Attagene CIS-FACTORIAL HepG2 Assay for human Specificity Protein 1 (Sp1) (AID 2282961); settings: HepG2 Sp1 cis-reporter transcription, actives raise or lower the signal
In short: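 Endpoint reflects endogenous Sp1 transcriptional activity, not an exogenous fusion protein: HepG2 cells with transfected cis-regulated reporters, 24 h dosing, RT-PCR/capillary electrophoresis mRNA read-out, DMSO-normalised bidirectional fit.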

[6] = ATG_SREBP_CIS: Attagene CIS-FACTORIAL HepG2 Assay for human Sterol Regulatory Element Binding (SREBP) (AID 2282962); settings: HepG2 Attagene cis-factorial SREBP reporter, mRNA; actives raise or lower the signal
In short: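 In this cis-format assay, HepG2 liver cells express reporters controlled by promoter elements responsive to native transcription factors. Exposure lasts 24 h; reporter mRNA fluorescence from capillary electrophoresis gives the signal, fitted bidirectionally against DMSO.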

[7] = ATG_TA_CIS: Attagene CIS-FACTORIAL HepG2 Assay for human TA Basal Promoter (AID 2282964); settings: HepG2 Attagene CIS-factorial TA basal promoter reporter; actives raise or lower the signal
In short: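 HepG2 cells transiently transfected with multiplexed cis-promoter reporter units, dosed 24 h. Reporter mRNA measured by RT-PCR, 6-FAM labelling, HpaI digestion and capillary electrophoresis; bidirectional fit versus DMSO baseline, serving as background control.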

[8] = ATG_TCF_b_cat_CIS: Attagene CIS-FACTORIAL HepG2 Assay for human T-Cell-Factor with beta-catenin (TCF/b-cat) (AID 2282965); settings: HepG2 TCF/beta-catenin cis-reporter transcription, actives raise or lower the signal
In short: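 HepG2 cells transiently transfected with multiple cis-promoter-regulated reporter transcription units, so endogenous transcription factor activity is measured. Reporter mRNA read 24 hours after dosing by RT-PCR, fluorescent labelling and capillary electrophoresis; bidirectional fitting against DMSO.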

[9] = ATG_TAL_CIS: Attagene CIS-FACTORIAL HepG2 Assay for human TAL Basal Promoter (AID 2282966); settings: HepG2 Attagene cis-factorial TAL promoter reporter; actives raise or lower the signal;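 also: background control endpoint measuring basal TAL promoter reporter mRNA not a specific factor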
In short: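 Background-control endpoint: basal TAL promoter reporter transcripts in transiently transfected HepG2, measured 24 h after dosing. Read-out by RT-PCR with fluorescent primer extension and capillary electrophoresis; gain or loss of signal fitted relative to DMSO.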

[10] = ATG_TGFb_CIS: Attagene CIS-FACTORIAL HepG2 Assay for human Transforming Growth Factor (TGF) (AID 2282967); settings: HepG2 Attagene CIS TGFb reporter, mRNA transcription; actives raise or lower the signal
In short: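 HepG2 cells transiently transfected with cis-promoter-driven multiplexed reporter units; 24 h compound exposure. Reporter mRNA measured by RT-PCR, 6-FAM labeling, HpaI digestion and capillary electrophoresis; bidirectional fit versus DMSO baseline.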

[11] = ATG_VDRE_CIS: Attagene CIS-FACTORIAL HepG2 Assay for human Vitamin D Receptor Element (VDRE) (AID 2282968); settings: HepG2 VDRE cis-reporter transcription, actives raise or lower the signal
In short: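 Steps: transfect HepG2 with multiple reporter transcription units; dose chemicals 24 h; isolate RNA; RT-PCR; label with 6-FAM primer extension; HpaI digest; capillary electrophoresis. Curves fitted both directions against DMSO.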

[12] = target: Estrogen receptor (Homo sapiens) (UniProt P03372); test: ATG_ERa_TRANS: Attagene TRANS-FACTORIAL HepG2 Assay for human Estrogen Receptor alpha (ERa) (AID 2282970; active = hit-call score of the fitted dose curve at least 0.9, where 1 is the maximum); settings: HepG2 Attagene TRANS ERa GAL4 reporter, mRNA
In short: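 Reporter transcripts were measured 24 h after dosing by RT-PCR with fluorescent primer extension and capillary electrophoresis. The system is transiently transfected HepG2 expressing exogenous NR-Gal4 chimeras driving GAL4-UAS reporters; DMSO is the baseline.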

[13] = target: X-box-binding protein 1 (Homo sapiens) (UniProt P17861); test: ATG_Xbp1_CIS: Attagene CIS-FACTORIAL HepG2 Assay for human X-box Binding Protein 1 (XBP1) (AID 2282972); settings: HepG2 XBP1 cis-element reporter, Attagene multiplex; actives raise or lower the signal
In short: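 Changes in reporter transcript abundance, read by RT-PCR and capillary electrophoresis, reflect endogenous transcription factor activity. Transfected HepG2 cells received compound for 24 hours; DMSO defined baseline for bidirectional analysis.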

[14] = ATG_GAL4_TRANS: Attagene TRANS-FACTORIAL HepG2 Assay for GAL4 (Internal Marker) (AID 2282976; active = hit-call score of the fitted dose curve at least 0.9, where 1 is the maximum); settings: HepG2 Attagene TRANS GAL4 internal marker reporter
In short: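 In transfected human HepG2 liver cells dosed 24 h, GAL4 reporter mRNA serves as a baseline marker. Detection by RT-PCR with fluorescent capillary electrophoresis, activity fitted upward relative to DMSO.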

[15] = ATG_M_19_TRANS: Attagene TRANS-FACTORIAL HepG2 Assay for M19 Transcription Factor (Internal Marker) (AID 2282974; active = hit-call score of the fitted dose curve at least 0.9, where 1 is the maximum); settings: HepG2 Attagene TRANS-FACTORIAL M19 internal marker reporter
In short: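 Using RT-PCR and capillary electrophoresis, reporter mRNA from transiently transfected human HepG2 cells was quantified following 24 h exposure; activity was fitted in the positive direction against DMSO.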

[16] = ATG_PXRE_CIS: Attagene CIS-FACTORIAL HepG2 Assay for human Pregnane X Receptor Element (PXRE) (AID 2282957); settings: HepG2 Attagene CIS-FACTORIAL PXRE reporter, mRNA; actives raise or lower the signal
In short: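 Reporter transcripts under endogenous PXR-responsive cis-regulation quantified from total RNA of transfected HepG2 cells 24 h post-dosing, via RT-PCR with fluorescent primer extension and capillary electrophoresis. Gain or loss of signal fitted against DMSO baseline.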

[17] = target: Signal transducer and activator of transcription 3 (Homo sapiens) (UniProt P40763); test: ATG_STAT3_CIS: Attagene CIS-FACTORIAL HepG2 Assay for human Signal Transducer and Activator of Transcription 3 (STAT3) (AID 2282963); settings: HepG2, Attagene cis-factorial STAT3 reporter transcription; actives raise or lower the signal
In short: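 HepG2, MRTU-transfected, 24 h dosing. RNA → RT → PCR → FAM label → HpaI → CE. Bidirectional fit vs DMSO.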

[18] = target: Steroid hormone receptor ERR1 (Homo sapiens) (UniProt P11474); test: ATG_ERRa_TRANS: Attagene TRANS-FACTORIAL HepG2 Assay for human Estrogen-Related Receptor alpha (ERRa) (AID 2282971; active = hit-call score of the fitted dose curve at least 0.9, where 1 is the maximum); settings: HepG2 Attagene TRANS reporter, ERRa transactivation
In short: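 Reporter transcripts from ERRa-Gal4 chimera activity measured in transiently transfected human HepG2 cells 24 hours after dosing, using RT-PCR with 6-FAM primer extension, HpaI digestion and capillary electrophoresis; DMSO is baseline.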

Measured: AC50

Transcription factor Sp1 (Homo sapiens), sequence (P08047 whole entry, looked up, the tested form may be a part): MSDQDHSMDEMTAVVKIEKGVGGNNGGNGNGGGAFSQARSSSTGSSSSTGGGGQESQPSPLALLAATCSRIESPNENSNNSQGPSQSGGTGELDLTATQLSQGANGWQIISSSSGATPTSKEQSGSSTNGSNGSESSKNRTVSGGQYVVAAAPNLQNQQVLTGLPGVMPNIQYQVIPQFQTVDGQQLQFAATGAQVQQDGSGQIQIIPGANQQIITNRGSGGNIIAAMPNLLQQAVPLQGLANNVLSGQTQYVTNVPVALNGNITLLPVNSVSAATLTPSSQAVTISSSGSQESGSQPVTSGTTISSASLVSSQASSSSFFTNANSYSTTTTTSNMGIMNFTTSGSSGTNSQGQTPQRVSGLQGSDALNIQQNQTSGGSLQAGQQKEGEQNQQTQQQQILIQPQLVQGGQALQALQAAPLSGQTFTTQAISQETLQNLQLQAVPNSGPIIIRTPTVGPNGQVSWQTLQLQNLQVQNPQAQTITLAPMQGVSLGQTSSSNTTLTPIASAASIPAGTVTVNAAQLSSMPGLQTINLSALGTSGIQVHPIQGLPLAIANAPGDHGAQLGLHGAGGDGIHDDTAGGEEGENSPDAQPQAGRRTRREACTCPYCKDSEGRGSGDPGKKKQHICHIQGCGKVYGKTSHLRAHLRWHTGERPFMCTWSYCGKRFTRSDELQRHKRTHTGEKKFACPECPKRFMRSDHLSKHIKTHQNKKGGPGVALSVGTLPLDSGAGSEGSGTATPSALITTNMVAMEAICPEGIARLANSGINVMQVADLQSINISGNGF
X-box-binding protein 1 (Homo sapiens), sequence (P17861 whole entry, looked up): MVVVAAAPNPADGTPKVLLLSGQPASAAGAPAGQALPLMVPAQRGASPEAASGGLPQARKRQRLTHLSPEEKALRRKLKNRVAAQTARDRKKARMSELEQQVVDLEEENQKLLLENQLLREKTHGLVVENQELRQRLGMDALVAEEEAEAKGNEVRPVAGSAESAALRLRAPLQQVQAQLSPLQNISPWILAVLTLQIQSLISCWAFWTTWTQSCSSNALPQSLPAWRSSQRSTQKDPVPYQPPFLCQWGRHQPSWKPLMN
Signal transducer and activator of transcription 3 (Homo sapiens), sequence (P40763 whole entry, looked up): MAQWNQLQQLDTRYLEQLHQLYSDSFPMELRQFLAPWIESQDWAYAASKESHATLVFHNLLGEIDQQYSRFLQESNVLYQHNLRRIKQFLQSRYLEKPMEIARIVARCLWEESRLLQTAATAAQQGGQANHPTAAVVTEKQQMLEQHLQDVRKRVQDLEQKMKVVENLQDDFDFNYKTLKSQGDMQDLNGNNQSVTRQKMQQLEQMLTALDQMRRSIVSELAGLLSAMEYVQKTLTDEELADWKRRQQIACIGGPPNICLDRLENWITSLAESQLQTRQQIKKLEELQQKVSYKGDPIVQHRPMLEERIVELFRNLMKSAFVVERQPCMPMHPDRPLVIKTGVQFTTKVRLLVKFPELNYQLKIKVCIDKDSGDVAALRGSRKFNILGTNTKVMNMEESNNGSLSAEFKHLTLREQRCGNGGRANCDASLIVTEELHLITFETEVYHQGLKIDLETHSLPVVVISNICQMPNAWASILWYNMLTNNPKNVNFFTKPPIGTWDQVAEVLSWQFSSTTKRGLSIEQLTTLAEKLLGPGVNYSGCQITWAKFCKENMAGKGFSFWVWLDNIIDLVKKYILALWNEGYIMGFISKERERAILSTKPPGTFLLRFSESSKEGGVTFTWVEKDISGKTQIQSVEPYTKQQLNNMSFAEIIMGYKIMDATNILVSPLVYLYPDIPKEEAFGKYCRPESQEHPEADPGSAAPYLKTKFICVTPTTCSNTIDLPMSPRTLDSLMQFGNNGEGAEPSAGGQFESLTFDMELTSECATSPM
Steroid hormone receptor ERR1 (Homo sapiens), sequence (P11474 whole entry, looked up, the tested form may be a part): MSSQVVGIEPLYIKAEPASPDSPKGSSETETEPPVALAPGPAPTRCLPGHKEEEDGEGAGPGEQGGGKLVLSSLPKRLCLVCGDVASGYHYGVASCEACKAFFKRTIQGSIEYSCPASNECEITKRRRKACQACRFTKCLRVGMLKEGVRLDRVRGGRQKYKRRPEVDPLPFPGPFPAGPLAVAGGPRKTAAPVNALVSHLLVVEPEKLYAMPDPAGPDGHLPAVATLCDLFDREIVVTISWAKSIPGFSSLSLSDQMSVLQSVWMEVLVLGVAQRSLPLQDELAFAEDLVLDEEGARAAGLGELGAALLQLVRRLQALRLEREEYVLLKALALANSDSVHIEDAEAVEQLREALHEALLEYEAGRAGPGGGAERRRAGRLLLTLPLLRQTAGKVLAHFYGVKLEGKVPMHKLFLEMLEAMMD
Estrogen receptor (Homo sapiens), sequence (P03372 whole entry, looked up, the tested form may be a part): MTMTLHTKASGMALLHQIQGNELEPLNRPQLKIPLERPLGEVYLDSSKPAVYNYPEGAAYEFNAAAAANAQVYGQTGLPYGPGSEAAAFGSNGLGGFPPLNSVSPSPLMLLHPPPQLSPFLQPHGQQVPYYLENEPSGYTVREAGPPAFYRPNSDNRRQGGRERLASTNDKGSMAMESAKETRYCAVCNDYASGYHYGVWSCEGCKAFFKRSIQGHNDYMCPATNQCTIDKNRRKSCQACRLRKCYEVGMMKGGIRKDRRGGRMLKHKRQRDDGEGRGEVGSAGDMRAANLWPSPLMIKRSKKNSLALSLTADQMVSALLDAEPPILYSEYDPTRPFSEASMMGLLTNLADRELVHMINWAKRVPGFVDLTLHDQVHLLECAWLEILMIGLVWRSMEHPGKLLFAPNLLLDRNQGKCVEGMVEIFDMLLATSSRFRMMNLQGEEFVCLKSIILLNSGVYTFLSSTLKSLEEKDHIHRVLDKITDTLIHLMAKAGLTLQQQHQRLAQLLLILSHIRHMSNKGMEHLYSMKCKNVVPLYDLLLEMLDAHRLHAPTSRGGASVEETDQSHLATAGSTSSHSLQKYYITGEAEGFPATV
Paired box protein Pax-6 (Homo sapiens), sequence (P26367 whole entry, looked up): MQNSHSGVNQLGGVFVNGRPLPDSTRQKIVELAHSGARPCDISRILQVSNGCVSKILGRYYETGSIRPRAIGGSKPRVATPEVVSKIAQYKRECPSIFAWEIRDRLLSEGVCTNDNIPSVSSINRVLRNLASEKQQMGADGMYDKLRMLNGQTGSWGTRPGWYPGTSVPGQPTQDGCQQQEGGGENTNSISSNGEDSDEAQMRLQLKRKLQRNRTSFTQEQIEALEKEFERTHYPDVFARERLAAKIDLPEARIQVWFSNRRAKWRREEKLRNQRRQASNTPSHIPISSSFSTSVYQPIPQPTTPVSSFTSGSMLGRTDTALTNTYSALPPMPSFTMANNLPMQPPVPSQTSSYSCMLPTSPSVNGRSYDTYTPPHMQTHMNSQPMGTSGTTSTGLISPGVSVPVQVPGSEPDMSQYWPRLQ

CC(C=O)c1ccccc1 (stereo not drawn)
inactive: [1] | [2] | [3] | [4] | [5] | [6] | [7] | [8] | [9] | [10] | [12] | [13] | [14]
active: [11] 9.33 µM

N#Cc1ccc(C(c2ccc(C#N)cc2)n2cncn2)cc1
inactive: [1] | [2] | [4] | [5] | [6] | [7] | [8] | [9] | [10] | [11] | [12] | [13] | [15]

CCCCC(CC)COS(=O)(=O)O (stereo not drawn)
active: [16] 62.9 µM
inactive: [1] | [3] | [4] | [6] | [17] | [7] | [8] | [9] | [10] | [11] | [12] | [18] | [13] | [15] | [14]

CCC(C)N (stereo not drawn)
active: [16] 47.5 µM
inactive: [1] | [2] | [4] | [5] | [6] | [17] | [7] | [9] | [10] | [11] | [13]

CCCCCC(=O)OCC
inactive: [1] | [16] | [3] | [4] | [5] | [6] | [7] | [9] | [10] | [11] | [13] | [15] | [14]

Cc1c[nH]c(=O)[nH]c1=O
inactive: [1] | [16] | [2] | [4] | [5] | [6] | [7] | [8] | [9] | [10] | [11] | [13]

CCOC(=O)/C=C\C(=O)OCC
active: [2] 7.64 µM
inactive: [1] | [3] | [4] | [5] | [6] | [17] | [7] | [8] | [9] | [10] | [11] | [12] | [18] | [13] | [15]

CC(=O)/C=C/C1C(C)=CCCC1(C)C (stereo not drawn)
active: [16] 5.09 µM | [11] 13.3 µM | [12] 24.2 µM
inactive: [1] | [3] | [4] | [5] | [6] | [17] | [7] | [8] | [9] | [10] | [13] | [15]

C=CCCCCCCCCOC(C)=O
inactive: [16] | [4] | [5] | [6] | [17] | [7] | [8] | [9] | [10] | [12] | [18] | [13] | [15] | [14]

CCc1cccc(CC)c1
inactive: [1] | [16] | [2] | [4] | [6] | [17] | [7] | [8] | [9] | [10] | [11] | [12] | [13] | [14]

CCc1cccc(C)c1N
inactive: [1] | [2] | [3] | [4] | [5] | [6] | [7] | [8] | [9] | [10] | [11] | [12] | [18] | [13] | [15] | [14]

C=CCNCC=C
inactive: [1] | [4] | [5] | [6] | [7] | [8] | [9] | [10] | [11] | [12] | [13] | [15]
active: [16] 52.1 µM

CO[Si](CCCS)(OC)OC
inactive: [1] | [2] | [3] | [4] | [5] | [6] | [17] | [7] | [8] | [9] | [10] | [12] | [13] | [15] | [14]

CCCCCCCCCCCCc1ccc(O)cc1
active: [12] 0.0847 µM
inactive: [1] | [2] | [3] | [4] | [5] | [6] | [17] | [7] | [8] | [9] | [10] | [11] | [13] | [15] | [14]

CCCCNS(=O)(=O)c1ccccc1
active: [16] 26.7 µM
inactive: [3] | [4] | [5] | [6] | [17] | [7] | [8] | [9] | [10] | [11] | [12] | [13] | [15]
